In ChEMBL document CHEMBL1201862, “PubChem BioAssay data set” (2004):
The whole screen tested about 400,000 compounds, of which about 2,100 (0.53%) were called active. Another 14% or so got no clear call; they are omitted. The sample holds actives, similar compounds and a random draw of the others, so the mix is not that of the screen. No rule for the calls is given here.

target: Ataxin-2 (Homo sapiens) (UniProt Q99700); assay: qHTS for Inhibitors of ATXN expression.; assay type: functional
Sequence (Q99700 whole entry): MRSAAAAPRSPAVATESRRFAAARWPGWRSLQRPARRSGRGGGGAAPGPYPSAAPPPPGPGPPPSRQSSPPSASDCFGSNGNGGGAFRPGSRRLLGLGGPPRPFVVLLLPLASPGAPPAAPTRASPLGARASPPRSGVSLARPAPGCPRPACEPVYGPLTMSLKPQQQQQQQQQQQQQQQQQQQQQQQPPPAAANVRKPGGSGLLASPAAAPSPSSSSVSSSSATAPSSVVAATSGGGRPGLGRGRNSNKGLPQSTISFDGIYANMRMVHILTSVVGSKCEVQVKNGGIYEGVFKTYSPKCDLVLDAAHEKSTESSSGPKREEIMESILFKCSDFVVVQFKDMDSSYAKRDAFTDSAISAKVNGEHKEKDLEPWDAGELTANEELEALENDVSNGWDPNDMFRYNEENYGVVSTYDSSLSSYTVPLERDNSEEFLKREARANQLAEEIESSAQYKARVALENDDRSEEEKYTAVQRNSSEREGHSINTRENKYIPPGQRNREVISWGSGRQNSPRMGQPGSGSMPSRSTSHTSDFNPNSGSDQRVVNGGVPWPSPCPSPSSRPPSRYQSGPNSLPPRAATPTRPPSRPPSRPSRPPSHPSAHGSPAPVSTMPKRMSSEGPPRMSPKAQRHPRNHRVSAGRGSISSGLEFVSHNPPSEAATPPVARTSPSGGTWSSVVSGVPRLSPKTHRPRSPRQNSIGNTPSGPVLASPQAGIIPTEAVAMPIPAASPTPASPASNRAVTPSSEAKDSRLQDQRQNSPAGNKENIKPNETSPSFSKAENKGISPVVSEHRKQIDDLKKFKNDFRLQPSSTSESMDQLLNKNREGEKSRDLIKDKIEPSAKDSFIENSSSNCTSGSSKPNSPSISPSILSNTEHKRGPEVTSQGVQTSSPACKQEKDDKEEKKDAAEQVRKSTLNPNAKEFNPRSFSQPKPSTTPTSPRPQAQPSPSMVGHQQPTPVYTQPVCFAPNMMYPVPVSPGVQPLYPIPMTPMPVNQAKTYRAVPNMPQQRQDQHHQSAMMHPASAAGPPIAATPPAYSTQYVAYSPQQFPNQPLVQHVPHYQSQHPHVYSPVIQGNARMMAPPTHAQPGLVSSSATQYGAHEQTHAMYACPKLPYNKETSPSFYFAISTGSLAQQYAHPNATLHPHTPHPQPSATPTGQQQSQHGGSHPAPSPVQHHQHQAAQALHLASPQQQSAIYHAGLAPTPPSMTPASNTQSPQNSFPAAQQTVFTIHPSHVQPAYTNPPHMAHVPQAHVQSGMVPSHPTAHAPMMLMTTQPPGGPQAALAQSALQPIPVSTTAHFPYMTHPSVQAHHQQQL

Row | SMILES | Potency
1 | COc1ccc(C(=O)/C(=C\c2ccco2)N2C=CC=CC2=C(C#N)C#N)cc1 | 1.78 µM (active)
2 | Cc1c(CCC(=O)NC2CC2)c(=O)oc2cc(O)ccc12 | inactive
3 | C=CCNC(=O)c1ccccc1NC(=O)Cc1ccccc1[N+](=O)[O-] | inactive
4 | COc1ccc(C2=CC(c3ccc(F)cc3)n3nnnc3N2)cc1 (centres undefined) | inactive
5 | Cc1cc(N2CCN(C(=O)Oc3ccc([N+](=O)[O-])cc3)CC2)c2ccccc2n1 | 35.5 µM (active)
6 | O=c1c2ccccc2sn1-c1ccccc1 | 28.2 µM (active)
7 | CCOc1ccccc1-c1c2cc(O)c(=O)cc-2oc2cc(O)c(O)cc12 | 11.2 µM (active)
8 | CCCOc1ccc(-c2c(=O)n(OCC(=O)OCC)c3ccccc3[n+]2[O-])cc1 | inactive
9 | Cc1nn(C)c(Sc2ccccn2)c1[N+](=O)[O-] | inactive
10 | NC(Cc1ccc([N+](=O)[O-])cc1)=NOC(=O)c1cccc(Br)c1 | inactive
11 | CCCCCCCN(c1ccccc1)[C@@H]1C[C@H]2CCCC(=O)N3CC[C@@H](C1)[C@@H]23 | 35.5 µM (active)
12 | O=C/C(=N\Nc1ccccc1)C(=O)c1ccc(Cl)cc1 | 9.47 µM (active)
13 | N=c1c(C(=O)NC2CCCC2)cc2c(=O)n3ccccc3nc2n1Cc1ccccc1 | inactive
14 | O=C(O)c1cc(Cl)ccc1-c1ccc(/C=C/c2cc(C(F)(F)F)nc(O)n2)o1 | inactive
15 | O=C(COC(=O)c1c(F)cccc1F)NC(=O)NCc1ccccc1 | inactive
16 | COc1ccc(COC(=O)C2CC(=O)N(Cc3ccccc3)C2)cc1 (centres undefined) | inactive
17 | CCCCCc1c(-c2cccc(OC)c2)ncn1CCc1ccccc1OC | 31.6 µM (active)
18 | CCOc1ccccc1C(=O)NC(C(=O)NCc1ccc(F)cc1)C(C)C (centres undefined) | inactive
19 | CCOC(=O)C1CCCN(S(=O)(=O)c2ccc3c4c(cccc24)C(=O)N3CC)C1 (centres undefined) | inactive
20 | O=C(O)CCC(=O)N1CCN(c2nc(-c3ccccc3)c3ccccc3n2)CC1 | inactive
21 | COc1ccccc1/N=c1\oc2cc(O)ccc2cc1C(N)=O | inactive
22 | O=C(O)Cc1sc(Nc2ccccc2)nc1-c1ccccc1 | inactive
23 | COc1ccc(OC)c(NC(=O)C(C)Oc2ccc(Br)cc2)c1 (centres undefined) | inactive
24 | CCCCn1c(C2CCCCC2)nc2cc3nc(O)c(C(C)C)nc3cc21 | 35.5 µM (active)
25 | Cc1ccc(S(=O)(=O)Oc2ccc(C3C4=C(CCCC4=O)N(CCC(=O)O)C4=C3C(=O)CCC4)cc2Cl)cc1 | inactive

Row | SMILES | Potency
26 | O=C(NC1CCN(Cc2ccccc2)CC1)c1ccccc1Cl | inactive
27 | N#C/C(=C\c1ccc2c(c1)OCCO2)C(=O)Nc1nccs1 | inactive
28 | COc1ccc(N(CC(=O)Nc2ccccc2Cl)S(=O)(=O)c2ccc(C)cc2)cc1OC | inactive
29 | O=[N+]([O-])c1ccc(-c2nc(Nc3cccc(O)c3)c3ccccc3n2)cc1 | 31.6 µM (active)
30 | Cc1cc(NC(C)C)n2c(nc3ccccc32)c1C#N | inactive
31 | CC(C)c1cc(C(=O)N/N=C/C(Br)=C/c2ccccc2)[nH]n1 | 31.6 µM (active)
32 | Nc1nc(N)c2nc(-c3ccccc3)c(N)nc2n1 | inactive
33 | COc1cc2nc(N3CCN(c4cc(C)ccc4C)CC3)nc(N)c2cc1OC | 39.8 µM (active)
34 | CCOC(=O)Cc1csc(NC(=O)COc2ccc3c(C)cc(=O)oc3c2)n1 | inactive
35 | COC(=O)c1cccc(OCCCN2CCC(C(O)(c3ccccc3)c3ccccc3)CC2)c1 | 35.5 µM (active)
36 | Cn1c(C(=O)NCc2ccccn2)cc2c(=O)n3ccccc3nc21 | inactive
37 | COc1cc(C(Nc2ccccn2)c2ccc3ccc(C)nc3c2O)cc(OC)c1O (centres undefined) | 39.8 µM (active)
38 | COC(=O)c1[nH]c2ccc(Br)cc2c1NC(=O)C(C)N1CCN(C2CCCCC2)CC1 (centres undefined) | 39.8 µM (active)
39 | COc1cc2c(cc1OC)C1=C(C#N)CC/C(=N\S(=O)(=O)c3ccccc3)N1CC2 | inactive
40 | COc1cc(C2Nc3ccc4ccccc4c3C3=C2C(=O)CC(C)(C)C3)ccc1OCC(=O)O (centres undefined) | inactive
41 | COC(=O)Cc1cc(=O)oc2c(C)c(O)ccc12 | inactive
42 | COc1ccc(OCc2nc3ccccc3n2C(C)C)cc1 | inactive
43 | COc1ccc(C(=O)COC(=O)c2cncc(Br)c2)cc1 | inactive
44 | COc1ccc(NC(=O)c2ccc(-c3ccc(-c4noc(C)n4)cc3C)cc2)cc1N1CCN(C)CC1 | 39.8 µM (active)
45 | O=C(N/N=C/c1ccc(-c2ccc([N+](=O)[O-])cc2)o1)c1cccnc1 | inactive
46 | Cc1cccc(C)c1NC(=O)CN1C(=O)COc2ccccc21 | inactive
47 | COc1ccc(C2=CC(c3ccccc3Cl)n3nc(-c4ccc(Cl)cc4)nc3N2)cc1 (centres undefined) | inactive
48 | O=C(NCCCN1CCN(c2ccc(F)cc2)CC1)c1ccc2nc(Cc3ccccc3)oc2c1 | 20 µM (active)
49 | CS(=O)(=O)c1ccc([S+]([O-])CC(=O)OCc2ccccc2)c([N+](=O)[O-])c1 (centres undefined) | 26.7 µM (active)
50 | COc1cc(/C=C(/C#N)C(=O)NCCCc2ccccc2)ccc1OCC(=O)O | inactive

Row | SMILES | Potency
51 | COc1ccc2cc3cc(C(=O)Nc4ccc5c(c4)OCCO5)oc3nc2c1 | 28.2 µM (active)
52 | COc1ccc(Cc2c(-c3ccc(OC)c(OC)c3)nc3c(C)cc(Br)cn23)c(C)c1 | 20 µM (active)
53 | CCCn1c(=N)c(C(=O)NC2CCCC2)cc2c(=O)n3cccc(C)c3nc21 | inactive
54 | COc1ccc(NC(=O)CSc2nc3ccsc3c(=O)n2Cc2ccccn2)c(OC)c1 | inactive
55 | Cc1ccc(-c2ccc(/C=N\NC(=O)c3cc4c(ccc5ccccc54)o3)o2)cc1[N+](=O)[O-] | 37.7 µM (active)
56 | C/C(=N/NC(=O)c1sc(NS(=O)(=O)c2ccccc2)nc1C)c1sc(N)nc1C | inactive
57 | COc1cccc(N/C=C/C(=O)c2ccc(Cl)cc2)c1 | inactive
58 | COc1c2c(c(OC)c3c1c(=O)c1ccccc1n3C)OCO2 | inactive
59 | CNc1ccc(Br)cc(C(=O)/C=C/c2cccc(OC)c2)c1=O | 28.2 µM (active)
60 | C=CCN=C(S)Nc1ccc(C)c(S(=O)(=O)N2CCCCC2)c1 | inactive
61 | Cc1ccc(-n2[nH]c(C)c(/C=N/Nc3ccc([N+](=O)[O-])cc3[N+](=O)[O-])c2=O)cc1 | 14.1 µM (active)
62 | Nc1c(C(=O)N2CCCC2)sc2nc3c(cc12)CCCCCC3 | inactive
63 | O=C(COC(=O)C1=Cc2ccccc2OC1)NCc1ccco1 | inactive
64 | CCCCN(CCCC)CC(O)Cn1cc(/C=C/C(=O)c2ccccc2)c2ccccc21 (centres undefined) | inactive
65 | FC(F)(F)c1cc(CCN2C(S)=NC[C@@H]2Cc2ccccc2)cc(C(F)(F)F)c1 | 39.8 µM (active)
66 | O=C1/C(=C/Nc2nnc(CCCO)[nH]2)c2ccccc2C(=O)N1c1ccccc1Cl | inactive
67 | CCc1cc2ccc(OC)cc2nc1SCC(=O)N1CCN(C(=O)c2ccco2)CC1 | 25.1 µM (active)
68 | Nc1c(C(=O)Nc2ccccc2)sc2nc(N3CCOCC3)c3c(c12)CCCC3 | inactive
69 | Nc1nc(O)c(NC=O)c(Nc2ccc(Cl)cc2)n1 | inactive
70 | Cc1ccccc1-n1nnnc1SCc1cc(=O)n2ccsc2n1 | inactive
71 | O=S(=O)(Nc1cc2nc3ccccc3nc2n1Cc1ccccc1)c1ccc(Cl)cc1 | inactive
72 | COc1cc(/C=C\C(=O)Nc2cc(=O)n(C)c(=O)n2C)cc(OC)c1OC | inactive
73 | C=CC[C@H](CC(=O)N(CCO)Cc1ccccc1)C(=O)N[C@H](COC(=O)[C@@H](CC=C)CC(=O)OC(C)(C)C)Cc1ccccc1 | 35.5 µM (active)
74 | CC(=O)N(CC(=O)Nc1nn(-c2ccccc2)nc1C(N)=O)Cc1ccccc1 | 39.8 µM (active)
75 | Cc1nc(Sc2ccc(Cl)cc2)c(C#N)c(C)c1[N+](=O)[O-] | inactive

Row | SMILES | Potency
76 | OCCN(Cc1ccccc1)C(S)=Nc1ccc(F)cc1 | inactive
77 | Cc1cc(OCC(=O)N2CCC(O)(c3ccc(Cl)cc3)CC2)c2c(C)cc(=O)oc2c1 | inactive
78 | N#Cc1c(-c2ccccc2)c(C#N)c2nc3ccccc3n2c1N | inactive
79 | CCOc1cc(/C=C2\CCCc3c2nc2ccccc2c3C(=O)O)ccc1OC | inactive
80 | COc1cccc(NC(=O)N2CCCC2C(=O)NCc2ccccc2F)c1 (centres undefined) | inactive
81 | Cc1ccc(Cn2c(C(CO)Nc3nc(-c4ccc(F)cc4)cs3)nc3ccccc32)cc1 (centres undefined) | 25.1 µM (active)
82 | CC(C)OC(=O)CC(=O)CSc1nc2c(c(-c3cccs3)c1C#N)CCC2 | inactive
83 | Oc1ccc(Br)cc1C1Nc2ccccc2S1 (centres undefined) | inactive
84 | O=C(O)c1cc(N/N=C/C=C/c2ccccc2)ccc1Cl | inactive
85 | CCN(CC)c1ccc(/C=N/NC(=O)c2nnn(-c3nonc3N)c2-c2ccc(C)cc2)cc1 | inactive
86 | COC(=O)C1Cc2ccccc2CN1C(=O)CCl (centres undefined) | 42.3 µM (active)
87 | COc1ccc2nc(C)cc(N/N=C/c3ccccc3)c2c1 | 31.6 µM (active)
88 | Cn1c(-c2ccc(C#N)cc2)c(C#Cc2ccccc2)c2ccccc21 | inactive
89 | O=C(Oc1ccc2c(-c3ccccc3)cc(=O)oc2c1)C1CCCCC1 | inactive
90 | CCOc1cc(C2C3=C(CCCC3=O)N(CCC(=O)O)C3=C2C(=O)CCC3)ccc1OS(=O)(=O)c1ccc(C)cc1 | inactive
91 | COc1ccccc1CCN1COc2c(cc3c(C)c(C)c(=O)oc3c2C)C1 | inactive
92 | Cc1nc(COc2ccccc2Cl)sc1-c1ccnc(N)n1 | inactive
93 | CC1(C)C/C(=N\O)C(C(O)c2cccc([N+](=O)[O-])c2)C(C)(C)N1 (centres undefined) | inactive
94 | S=C(NCc1ccccc1)N/N=C/c1cccs1 | inactive
95 | COCC(C)OC(=O)c1c(N)n(CCCN2CCOCC2)c2nc3ccccc3nc12 (centres undefined) | inactive
96 | CCC(=O)N(CC)C1=C(O)C(=O)c2ccccc2C1=O | inactive
97 | O=C(O)CC1SC(N/N=C/C2CC=CCC2)=NC1=O (centres undefined) | inactive
98 | CCCN(CC(=O)Nc1ccc(F)c(F)c1F)C(=O)Cc1ccc(OC)c(S(=O)(=O)N2CCOCC2)c1 | inactive
99 | CCOC(=O)C1=C(N)Oc2cc(O)ccc2C1c1ccc(F)cc1F (centres undefined) | inactive
